{"source": "PubChem BioAssay (NCI)", "note": "About 83,000 compounds went through this panel and 20% of them were active in at least one assay; those are over-represented in the sample as a whole.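 Compound tested at a single concentration for 48 hours in 96-well plates; a percent growth value below 10 was scored as active.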 Unmarked numbers belong to inactive results. The source made the active and inactive calls.", "data": [{"test_system": "HL-60(TB) leukemia", "test": "NCI-60 one-dose screen, 48 h (100 = growth as untreated, 0 = no growth, -100 = all killed)", "settings": "10 µM unless noted", "values": [{"smiles": "CCOC(=O)C1=C(c2ccccc2)N=C2SC=C(c3ccc(Cl)cc3)N2C1c1ccc(Br)cc1", "note": "(stereo not given)", "growth": "55.2%"}, {"smiles": "C=C1CCC2C(C)(CO)C(O)CCC2(C)C1C/C=C1/C(=O)OCC1Oc1ccccc1C", "note": "(stereo not given)", "growth": "57.4%"}, {"smiles": "O=C(Nc1cccc2[nH]c(C(F)(F)F)nc12)c1ccc(-n2cnnn2)cc1", "growth": "1.31% (active)"}, {"smiles": "COc1cc(C(=O)c2cnc(-c3cccc4[nH]ccc34)[nH]2)cc(OC)c1OC", "growth": "-28.6% (active)"}, {"smiles": "COc1ccc(C2=Nn3c(nnc3-n3nc(C)cc3C)SC2)cc1", "growth": "-29% (active)"}, {"smiles": "COc1cnc2c(c1)C(=O)c1c-2n(CCCNC2=NCCS2)c(=O)c2cc([N+](=O)[O-])ccc12", "growth": "-58.7% (active)"}, {"smiles": "Nc1c(C(=O)Nc2ccncc2)sc2nc3c(cc12)CCCCC3", "growth": "55.5%"}, {"smiles": "O=C1NC(=O)C(Cc2ccc(OCc3ccc(-c4cc(F)c(F)c(F)c4)cc3)cc2)S1", "note": "(stereo not given)", "growth": "106%"}, {"smiles": "COc1ccccc1CNc1nc(N)nc2[nH]c3ccc(O)cc3c12", "growth": "34.3%"}, {"smiles": "CCOC(=O)c1c(CN2CCN(C)CC2)nc2ccc(Cl)cc2c1-c1ccccc1", "growth": "26.5%"}, {"smiles": "COc1ccc(-c2nc3c(c(-c4ccc(Cl)cc4)nn3-c3ccccc3)c(-c3ccccc3)c2C#N)cc1", "growth": "114%"}, {"smiles": "Cc1cc2ccccc2cn1", "growth": "91.6%"}, {"smiles": "Nc1nc2c(c3ncccc13)C(c1cccc(Cl)c1)Cc1ncccc1-2", "note": "(stereo not given)", "growth": "-6.22% (active)"}, {"smiles": "CNCc1cccc2c1OCCOCCN(C)C(=O)CN(C)S(=O)(=O)c1ccc(cc1)-c1cnc(N)c(n1)C(=O)N2", "growth": "-32.9% (active)"}, {"smiles": "O=C1C=CC(=O)N1c1ccc(Cc2ccc(N3C(=O)C=CC3=O)cc2)cc1", "growth": "9.02% (active)"}, {"smiles": "CCOC(=O)CN1/C(=N/c2sc3c(c2C(=O)OCC)CCN(C(=O)OCC)C3)SC(=O)/C1=C\\C(=O)OC", "growth": "79.9%"}, {"smiles": "CC(=O)OC[Si](C)(C)c1ccccc1", "growth": "100%"}, {"smiles": "NC(=O)c1c(NC(=O)COC(=O)Cc2ccccc2F)sc2c1CCC2", "growth": "135%"}, {"smiles": "O=C(c1c[nH]c2ccccc12)C(Sc1nc2ccccc2c(=O)[nH]1)c1ccccc1", "note": "(stereo not given)", "growth": "93.1%"}, {"smiles": "FC(F)(F)c1cccc([Si](F)(c2cccc(C(F)(F)F)c2)c2cccc(C(F)(F)F)c2)c1", "growth": "80.5%"}, {"smiles": "O=C(Nc1ccccc1)c1cc(Cl)ccc1O", "growth": "29.6%"}, {"smiles": "O=S(=O)(c1ccccc1)n1cc2c(c1-c1ccccc1)CCc1sc(Nc3ccccc3)nc1-2", "growth": "94.1%"}, {"smiles": "O=C(NCc1cccnc1)c1cc(-c2csc3c(=O)cc(N4CCOCC4)oc23)cc2c1OCCO2", "growth": "-35.1% (active)"}, {"smiles": "O=C(Nc1cccc(NC(=O)C2CCCCC2)c1)c1ccccn1", "growth": "95.4%"}, {"smiles": "COc1ccc2sc3c(NCCCN)nc4ccccc4c3c(=O)c2c1", "growth": "2.17% (active)"}, {"smiles": "O=C(C1CCCCC1)[C@@H]1[C@]2(C(=O)NC3CCCCC32)[C@@H]2CCCN2[C@@]12C(=O)NC1CCC(Cl)CC12", "note": "(stereo not given in full)", "growth": "-65.9% [100 µM] (active)"}, {"smiles": "O=C1N[C@@H]2[C@@H](O)[C@@H](O)[C@H](O)C[C@H]2c2cc3c(c(O)c21)OCCO3", "growth": "-18.8% (active)"}, {"smiles": "Cn1c(=O)c2c(nc(Br)n2CCC(=O)Nc2ccc(F)cc2)n(C)c1=O", "growth": "91.8%"}, {"smiles": "COC(=O)c1nc(=S)[nH]c(C(=O)OC)c1C(=O)c1ccc(Cl)c(Cl)c1", "growth": "101%"}, {"smiles": "COc1cc(-c2nccc3[nH]c(-c4ccc5cc[nH]c5c4)nc23)cc(OC)c1OC", "growth": "-48.7% (active)"}, {"smiles": "COc1cc(/C=N/NC(=O)c2cnn3c2NC(c2ccccc2)C3)ccc1Oc1ccccc1", "note": "(stereo not given)", "growth": "14.3%"}, {"smiles": "COc1c(B(O)O)cc(F)cc1-c1nc2ccc3[nH]ncc3c2c2c1CCCC2", "growth": "-2.38% (active)"}, {"smiles": "CCN(CC)CCCNC(=O)c1ccc(N)cc1O", "growth": "82.4%"}, {"smiles": "Nc1nc(Cl)c2[nH]cnc2n1", "growth": "89.5%"}, {"smiles": "CCCCCCCCCCC/C=C\\C[C@H](O)C/C=C1/C(=O)C=C[C@@H]1C/C=C\\CCCC(=O)OC", "growth": "-20% (active)"}, {"smiles": "COc1cc(/C=C\\c2cc(OC)c(OC)c(OC)c2)cc(N/C=C\\C(=O)c2c[nH]c3ccccc23)c1OC", "growth": "-30% (active)"}, {"smiles": "C[C@@H]1CC2C3C[C@H](F)C4=CC(=O)C=C[C@]4(C)[C@@]3(F)[C@@H](O)C[C@]2(C)[C@@]1(O)C(=O)CO", "note": "(stereo not given in full)", "growth": "99.1%"}, {"smiles": "O=c1[nH]c(-c2ccncc2)nc2sc3c(c12)CCCCCC3", "growth": "91.4%"}, {"smiles": "O=S(=O)(NCCNc1nccc(-c2c(-c3ccc(F)c(O)c3)nc3sccn23)n1)c1ccc(Cl)cc1", "growth": "-26.9% (active)"}, {"smiles": "CCCCN(Cc1ccc(C(=O)NO)cc1)C(=O)Nc1ccc(OCCCCCCCCCn2cc(CCCCC(=O)N[C@H](C(=O)N3C[C@H](O)C[C@H]3C(=O)NCc3ccc(-c4scnc4C)cc3)C(C)(C)C)nn2)cc1", "growth": "21.6%"}]}]}
